The results in this text go back to PubChem BioAssay (NCI).

Compounds without any hit were thinned out: in the full panel of roughly 83,000, 20% have a hit.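 48-hour exposure, single concentration, 96-well plates; percent growth endpoint where 0 means no net growth. Active: below 10.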 A number with no mark means an inactive call. Active and inactive are the calls of the source.

Holding throughout (test): NCI-60 one-dose screen, 48 h (100 = growth as untreated, 0 = no growth, -100 = all killed)
What all share (settings): 10 µM unless noted

The test system of assay [1] is T-47D breast.
In assay [2] the test system is BT-549 breast.
The test system of assay [3] is MDA-MB-435 melanoma.
For assay [4], the system named is SW-620 colon.
For assay [5], the system named is MCF7 breast.
Assay [6] has as its system HCT-116 colon.
Assay [7] relates to HCC-2998 colon.
Assay [8] concerns KM12 colon.

For `Cc1ccc(-n2c(=S)[nH]c3sc4c(c3c2=O)CCC(=O)C4)cc1`, the growth in assay [1] is 42.4%; in assay [2], 59.9%; in assay [3] it was -33.3% (active); in assay [4], 17.8%; in assay [5], 14.7%; in assay [6], 36.2%. The growth in assay [7] is 80.8%; in assay [8] it was 41.7%.
`CCN(CC)CCOc1ccc(-c2c(-c3ccccc3)c(=O)oc3ccccc23)cc1`: the growth was 47% in assay [1]; 69.3% in assay [2]; 100% in assay [3]; 87.3% in assay [4]; 89.6% in assay [5]; 65.6% in assay [6]. Further, the growth was 99.1% in assay [7] and 100% in assay [8].
Consider `COc1cc(-c2nc(SCC(C)C)nc(Nc3cccc4ccccc34)c2C#N)cc(OC)c1OC`, for which the growth in assay [1] is 70.3%; in assay [2], 110%; in assay [3], 99.3%; in assay [4], 95.3%; in assay [5], 94%; in assay [6], 37.7%. For the same molecule, the growth is 118% in assay [7] and 97.5% in assay [8].
Consider `Clc1ccc2c(c1)N(c1ncnc3ccc(-c4cnc5[nH]ncc5c4)cc13)CC2`, for which the growth in assay [1] was 0.466% (active); in assay [2], 22.6%; in assay [3], 31.1%; in assay [4], 47.4%; in assay [5] it was 18.2%; in assay [6], 35.8%. Also, the growth in assay [7] was 36.6%; in assay [8], 36.4%.
`C=C1C(=O)O[C@H]2[C@H]1CC/C(COC(=O)NCc1cc[nH]c1)=C\CC[C@@]1(C)O[C@@H]21`: the growth was 69.5% in assay [1]; 55.6% in assay [2]; 34.2% in assay [3]; 21.6% in assay [4]; 34.8% in assay [5]; 36.1% in assay [6]. Also, the growth in assay [7] was 95%; in assay [8], 78.2%.
`CN1CCN(c2ccc(NC(=O)c3nc4ccc5[nH]ncc5c4c4c3CCCC4)cc2C(F)(F)F)CC1`: the growth in assay [1] was 66.5%; in assay [2], 90.6%; in assay [3], 29.7%; in assay [4], 5% (active); in assay [5], 24.6%; in assay [6], 2.82% (active). In addition, the growth was 21.1% in assay [7] and 37.9% in assay [8].
Take `Cc1ccc(/C=C2\CN(C(=O)OC(C)(C)C)C/C(=C\c3ccc(C)cc3)C2=O)cc1`: the growth is 61.1% in assay [1]; 99.9% in assay [2]; -44.4% (active) in assay [3]; 5.21% (active) in assay [4]; 15.7% in assay [5]; -44.4% (active) in assay [6]. The growth in assay [7] is 29.5%; in assay [8] it was -16% (active).
For `N#CC1C=CN(CC(N)=O)c2ccc3cccnc3c21` (configuration not stated), the growth in assay [1] is 90.9%; in assay [2], 102%; in assay [3], 102%; in assay [4], 104%; in assay [5] it was 85.8%; in assay [6], 94.8%. The growth in assay [7] is 106%; in assay [8], 105%.
Turning to `O=C(NCCCCNC(=O)OCc1ccc2c(Cl)cc(Cl)c(O)c2n1)OCc1ccc2c(Cl)cc(Cl)c(O)c2n1`, the growth in assay [1] was 61%; in assay [2], 15.3%; in assay [3] it was -48.7% (active); in assay [4], 19.5%; in assay [5] it was 13.7%; in assay [6], 7.49% (active). Moreover, the values for the growth in assay [7] and in assay [8] were 18.5% and 6.41% (active), respectively.
Consider `COCCn1c(-c2csc(-c3cn(C)c4ccc(OC)cc34)n2)cc2cccnc21`, for which the growth is 8.7% (active) in assay [1]; 43.6% in assay [2]; 74.5% in assay [3]; 15.1% in assay [4]; 47.5% in assay [5]; 57.2% in assay [6]. The results for the growth in assay [7] and in assay [8] were -3.8% (active) and 21.5%, respectively.
On to `C=C(C)[C@@H]1CC[C@]2(C(=O)OC)CC[C@]3(C)[C@H](CC[C@@H]4[C@@]5(C)C/C(=C/NC(N)=S)C(=O)C(C)(C)[C@@H]5CC[C@]43C)[C@@H]12`, for which the growth in assay [1] is 60.9%; in assay [2], 126%; in assay [3], 93.7%; in assay [4] it was 87.3%; in assay [5], 80.7%; in assay [6], 74.4%. For the same molecule, the growth is 99.4% in assay [7] and 82.6% in assay [8].
`CC1=C(C(=O)OC(C)C)C(c2ccc3c(c2)OCO3)NC(=S)N1` (configuration not stated): the growth in assay [1] is 91.4%; in assay [2], 96%; in assay [3] it was 106%; in assay [4], 107%; in assay [5] it was 98.7%; in assay [6], 95.6%. The growth was 115% in assay [7] and 108% in assay [8].
As for `CCOC(=O)c1cnc2ccccc2c1Cl`, the growth in assay [1] was 102%; in assay [2], 112%; in assay [3], 98.9%; in assay [4], 90.9%; in assay [5], 99.1%; in assay [6], 95.7%. The growth in assay [7] was 98.4%; in assay [8] it was 101%.
Consider `COc1ccc(N2CCC(=O)NC2=S)cc1`, for which the growth in assay [1] is 102%; in assay [2], 101%; in assay [3], 109%; in assay [4], 96.8%; in assay [5] it was 95.2%; in assay [6], 105%. Also, the values for the growth in assay [7] and in assay [8] were 95.9% and 106%, respectively.
As to `COc1ccc(CC(C#N)c2cc3ccccc3[nH]2)cc1` (configuration not stated), the growth was 85.5% in assay [1]; 92.8% in assay [2]; 82.2% in assay [3]; 93.6% in assay [4]; 94% in assay [5]; 92.3% in assay [6]. The growth in assay [7] is 87.5%; in assay [8], 84.7%.
As to `C=CC(=O)NCc1ccc(Nc2nccc(-c3ccc(N4CCCC4)c(C#N)c3)n2)cc1`, the growth in assay [1] is 71%; in assay [2] it was -10.3% (active); in assay [3] it was 10.1%; in assay [4], 43.9%; in assay [5], 14.3%; in assay [6] it was 22.2%. In addition, the growth is 71.3% in assay [7] and 35.2% in assay [8].
With `CN1C(=O)/C(=C/c2cn(-c3ccccc3)nc2-c2ccccc2)SC1=S`, the growth in assay [1] is 96.1%; in assay [2], 106%; in assay [3], 99.5%; in assay [4] it was 98.8%; in assay [5], 83.6%; in assay [6], 99.8%. The growth in assay [7] was 115%; in assay [8], 102%.
Regarding `O=S(=O)(Nc1ccccc1)c1ccc(C2CC3(Cl)C(Cl)=C(Cl)C2(Cl)C3(Cl)Cl)cc1` (configuration not stated), the growth is 29.4% in assay [1]; 76.4% in assay [2]; 23.6% in assay [3]; 30.7% in assay [4]; 23.2% in assay [5]; 17.6% in assay [6]. In addition, the growth was 53.5% in assay [7] and 22.7% in assay [8].
For `O=C(O)[C@@H]1c2ccccc2-c2ccccc2[C@H]1C(=O)O`, the growth in assay [1] was 102%; in assay [2] it was 114%; in assay [3] it was 100%; in assay [4], 101%; in assay [5], 94.6%; in assay [6] it was 92.6%. Moreover, the growth in assay [7] is 100%; in assay [8], 105%.
As to `Oc1c(Cl)cc(Cl)c2ccc(Cn3cc(-c4ccc(C(F)(F)F)cc4)nn3)nc12`, the growth was 55.4% in assay [1]; 77.7% in assay [2]; 59.5% in assay [3]; 7.74% (active) in assay [4]; 29.4% in assay [5]; 8.81% (active) in assay [6]. The growth in assay [7] was 105%; in assay [8], 101%.
In the case of `COc1ccc(/C=N/C2=C(C#N)C(c3cccc(Cl)c3)c3c(ccc4ccccc34)O2)cc1` (configuration not stated), the growth in assay [1] was 36.7%; in assay [2], 29.3%; in assay [3] it was -36% (active); in assay [4], 23.7%; in assay [5], 11.1%; in assay [6], 21.8%. Further, the growth is 65.4% in assay [7] and 24.9% in assay [8].
As for `CN(Cc1ccc(C(F)(F)F)cc1)CC(O)C(=O)Nc1ccc(Cl)cc1` (configuration not stated), the growth in assay [1] is 18.4%; in assay [2], 56.1%; in assay [3], -4.56% (active); in assay [4], -41.5% (active); in assay [5], -23.4% (active); in assay [6] it was -94.3% (active). Further, the figures for the growth in assay [7] and in assay [8] were -48.2% (active) and -36.1% (active), respectively.
Take `O=C1/C(=C/c2ccc(F)cc2)COc2ccc(O)cc21`: the growth in assay [1] was 86.6%; in assay [2], 78.2%; in assay [3] it was 62.9%; in assay [4] it was 26%; in assay [5] it was 7.92% (active); in assay [6], 23.6%. For the same molecule, the growth in assay [7] is 90%; in assay [8], 45.9%.
Take `CCN(CC)CCCN1C(=O)c2c(c(C)c3c(oc4cc(O)ccc43)c2C)C1=O`: the growth is 97.7% in assay [1]; 94.8% in assay [2]; -61.1% (active) in assay [3]; -36% (active) in assay [4]; -69.2% (active) in assay [5]; -76.4% (active) in assay [6]. Moreover, the values for the growth in assay [7] and in assay [8] were -88.9% (active) and -59.3% (active), respectively.
Turning to `COc1ccc(Cc2cc(-c3ccccc3)nn(Cc3ccccc3)c2=O)cc1OC`, the growth in assay [1] was 7.51% (active); in assay [2], 14.7%; in assay [3], 43.9%; in assay [4] it was 41%; in assay [5], 19.9%; in assay [6], 15%. For the same molecule, the growth in assay [7] was 60.5%; in assay [8], 35.2%.
As for `CCOC(=O)C(=Cc1cccc(Br)c1)C(=O)OCC`, the growth is 1.63% (active) in assay [1]; 28% in assay [2]; 23.7% in assay [3]; 25.9% in assay [4]; 11% in assay [5]; 14% in assay [6]. Further, the growth was 101% in assay [7] and 11.9% in assay [8].
With `COCCn1cc(-c2nc(-c3cc4cccnc4n3CCOC)cs2)c2cc(OC)ccc21`, the growth is -10.5% (active) in assay [1]; 57% in assay [2]; 91.4% in assay [3]; 49% in assay [4]; 5.4% (active) in assay [5]; 43% in assay [6]. Also, the growth in assay [7] is 28%; in assay [8], 11.8%.
Turning to `C#Cc1ccc(NC(=O)c2ccc(/C=C/C(=O)c3nccn3C)cc2)cc1`, the growth is 0.0135% (active) in assay [1]; -78.5% (active) in assay [2]; -44.7% (active) in assay [3]; -73.3% (active) in assay [4]; -45.4% (active) in assay [5]; -62.6% (active) in assay [6]. Further, the growth in assay [7] is -89.2% (active); in assay [8], -64.1% (active).
Take `C=CCc1c(O)c(C(=O)/C=C/c2ccc(Cl)cc2)c(OC)c2ccoc12`: the growth in assay [1] was 39.9%; in assay [2] it was 47.8%; in assay [3] it was 18.2%; in assay [4] it was 37.3%; in assay [5] it was 21.4%; in assay [6], 17.2%. Moreover, the growth was 63.3% in assay [7] and 41.1% in assay [8].
